Rows were chosen to be rich in hits. Some 18% of all compounds tested hit in one or more screens of this group.
CtBP-E1A blk: blocks the CtBP interaction with E1A | AlphaScreen GST-E1A/His-CtBP binding, 1536-well; active compounds read low | activity change, % (concentration not given with the values) | 340,000 compounds, 0.49% hits | AID 651724; in the data active = activity change below about -65%; inconclusive = mostly about -30% to -63%
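Protein mix (5X: 125 nM each GST-E1A, His-CtBP) was incubated with pinned compound 2 h at 37 deg C in dark, in 50 mM Tris pH 8.0 buffer with 300 mM NaCl. Glutathione donor and nickel acceptor beads followed; AlphaScreen signal read after 1 h.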
TDP1 cell noCPT: qHTS for Inhibitors of human tyrosyl-DNA phosphodiesterase 1 (TDP1): qHTS in cells in absence of CPT; DT40 Tdp1-/- hTDP1 cells, no CPT, ATP luminescence, 48 h; Potency, µM (highest dose often 46.2 µM), hits mostly inhibitors; 420,000 compounds, 15% hits; AID 686978, 2013; also: nearly all actives have a fitted effect of over 55% in size
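Cells were dispensed at 400 per well, compounds added by pin tool, plates incubated ≥48 hr at 37 °C, then CellTiter-Glo added for 30 min at room temperature before luminescence reading. Line: DT40 Tdp1-/- complemented with hTDP1; camptothecin omitted.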
Six1-Eya2 blk: inhibitors of human Six1/Eya2 interaction; Q15475+O00167; AlphaScreen GST-Six1/His-Eya2 binding, biochemical; active compounds read low; activity change, % (no concentration beside the values); 360,000 compounds, 0.56% hits; AID 651725; in the data active = activity change below about -65%; inconclusive = mostly about -30% to -63%
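Six1/Eya2 binding was read as AlphaScreen signal after compounds were pinned into GST-Six1 plus His-tagged Eya2 (5X stock 250/500 nM) in pH 8.0 Tris/NaCl/TCEP buffer, beads added, then incubated 1 h, 37 C, dark.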
IL1B secr inh: inhibitors of inflammasome signaling (IL-1 beta secretion); THP-1 LPS/ATP IL-1B secretion, AlphaLISA, 16 h; active compounds read low; activity change, % at 57.5 µM; 360,000 compounds, 4.7% hits; in the data active = activity change below about -50%; inconclusive = mostly about -30% to -49%
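THP-1 cells pretreated 1 hr with compounds (up to 57.5 uM final), then stimulated with LPS (250 ng/mL final) plus ATP (1.25 mM final); secreted IL-1B measured by AlphaLISA after 16 hr, decreased signal indicating inhibition.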
DT40 TDP1 CPT: DT40-hTDP1 cell growth loss with CPT; chicken DT40 Tdp1-/-;hTDP1 cells + 20 nM CPT, ATP luminescence, 48 h; Potency, µM (titrated, usually from 46.2 µM), usual class: inhibitors; 420,000 compounds, 12% hits; also: nearly all actives have a fitted effect of over 55% in size
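Chicken DT40 Tdp1-/- cells stably complemented with human TDP1 were seeded at 400 cells/well in medium containing 20 nM camptothecin, exposed to pin-transferred compounds, and grown at 37 °C for at least 48 hr. Viability was read as ATP luminescence.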
TDP1 inh: blocks human tyrosyl-DNA phosphodiesterase 1; recombinant TDP1, AlphaScreen DNA substrate cleavage; Potency, µM (titrated, usually from 130 µM), most hits filed as inhibitors; 350,000 compounds, 0.28% hits; AID 485290; also: nearly all actives have a fitted effect of over 40% in size
Target sequence (Q9NUW8 whole entry, looked up): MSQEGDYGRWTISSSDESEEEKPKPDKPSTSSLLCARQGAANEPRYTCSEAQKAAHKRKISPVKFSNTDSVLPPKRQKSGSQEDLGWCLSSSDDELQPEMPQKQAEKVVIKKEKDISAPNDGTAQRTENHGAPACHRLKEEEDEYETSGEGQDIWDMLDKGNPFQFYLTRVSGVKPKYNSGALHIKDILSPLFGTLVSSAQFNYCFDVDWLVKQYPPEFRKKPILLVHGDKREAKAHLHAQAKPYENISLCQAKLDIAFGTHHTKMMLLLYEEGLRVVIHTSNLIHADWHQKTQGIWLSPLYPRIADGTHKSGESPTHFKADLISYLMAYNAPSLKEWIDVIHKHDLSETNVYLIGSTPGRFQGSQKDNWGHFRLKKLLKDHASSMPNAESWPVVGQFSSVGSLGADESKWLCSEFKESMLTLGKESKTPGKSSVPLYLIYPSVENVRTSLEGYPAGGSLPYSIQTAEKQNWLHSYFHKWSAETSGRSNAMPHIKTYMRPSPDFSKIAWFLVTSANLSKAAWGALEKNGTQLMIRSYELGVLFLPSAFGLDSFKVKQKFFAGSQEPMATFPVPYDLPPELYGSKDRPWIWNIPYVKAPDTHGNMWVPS
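Recombinant human Tdp1 (E. coli-expressed, 1 nM final) preincubated with compounds 15 min at room temperature, then 5'-biotin/3'-phosphotyrosine-FITC DNA substrate (15 nM final) added for 5 min. AlphaScreen beads (10 ug/ml final) added 10 min; cleavage lowers signal.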
Numbers stand for hits; . = inactive; ? = inconclusive; / = not tested or not shown; [ ] = another dose, or the depositor's remark. Unless noted, calls follow the shape of the dose curve; as a rule, active = well fitted curve in the direction sought with a large enough effect; inconclusive = small, poorly fitted or top-dose-only effect, or another doubt; inactive = no such curve, though single readings can be large; an effect the other way counts as inactive or inconclusive.

SMILES	CtBP-E1A blk	TDP1 cell noCPT	Six1-Eya2 blk	IL1B secr inh	DT40 TDP1 CPT	TDP1 inh
CCCc1cc(=O)oc2cc(C)cc(OCC(=O)Nc3ccc(CN4CCOCC4)cc3)c12	.	5.8µM	.	.	18µM	.
Nc1ccc(-c2nc3c(Cl)cc(N)cc3[nH]2)cc1	?	7.31µM	.	?	5.8µM	.
Nc1nnnn1/N=C/c1ccc(N2CCCCC2)c([N+](=O)[O-])c1	.	13µM	.	.	21µM	.
COCCCNC(=O)C[C@H]1C[C@H](C(=O)N2CCOCC2)[C@@]2(CCC3CCCC3)c3[nH]c4cc(-c5ccco5)ccc4c3CCN2C1=O	.	?	.	?	?	.
CSc1ccccc1NC(=O)CN(C)CC(=O)Nc1ccc(N2CCOCC2)cc1	.	.	.	.	.	.
Cc1ccc(Cc2c(-c3cccc(Cl)c3)nc3ccc(Cl)cn23)cc1	.	?	.	.	?	/
CC[n+]1c(C)sc2cc(OC)ccc21	.	2.91µM	.	-67.2	2.59µM	.
COc1ccc2c(c1)c(CC(=O)Nc1cc(C)ccc1C)c(C)n2C(=O)c1ccc(Cl)cc1	.	16.4µM	.	.	?	.
CC(=O)c1cn(CC(=O)Nc2ccccc2C)c2ccccc12	.	6.51µM	.	.	8.2µM	.
CC(SCc1nc2sc3c(c2c(=O)[nH]1)CCCC3)C(=O)Nc1ccccn1 (stereo not given)	.	.	.	.	.	.
COc1ccc2c(c1)c1c(c(=O)n(-c3ccc(C)cc3)c(=O)n1CC(=O)N1CCCC1)n2C	/	21µM	/	/	16µM	.
COC(=O)Nc1nnc(-c2ccncc2)s1	.	.	.	.	?	.
Cc1ccc(-c2csc(NC(=O)c3c(C)noc3C)n2)cc1C	.	13µM	.	.	18.4µM	.
Cc1cc(C)nc(Nc2nc(C(N)Cc3ccc(F)cc3)cs2)n1 (stereo not given)	?	20.6µM	.	.	14.6µM	/
O=C(CSc1nnc2sc3ccccc3n12)NCc1ccco1	.	12.6µM	.	.	?	.
COc1ccc(NS(=O)(=O)c2cccc(C(=O)N3CCCC3)c2)cc1	.	.	.	.	.	/
CC(=O)N1c2ccc(S(=O)(=O)NCC3CCC(C(=O)Nc4cccc(C)c4C)CC3)cc2CC1C (stereo not given)	/	20.6µM	/	/	?	.
Cc1ccc(NC(=O)Cn2cc(C(F)(F)F)cc(Cl)c2=O)cc1S(=O)(=O)N1CCCCC1	.	?	.	.	?	.
O=C(NCCCN1CCCCCC1)c1ccc2c(c1)sc1nc(-c3ccccc3)cn12	/	3.66µM	/	/	6.51µM	.
Cc1ccc(C)c(CN2C(=O)c3ccccc3S(=O)(=O)c3ccc(C(=O)N(C)C4CCCCC4)cc32)c1	/	21µM	/	/	?	.
Nc1nc(N)c2cc(Sc3ccc(Cl)cc3)ccc2n1	.	1µM	.	?	3.7µM	/
COc1cc(CN2CCCC(C(=O)c3ccc(C(C)(C)C)cc3)C2)cc(OC)c1O (stereo not given)	.	?	.	-79	?	/
Cc1ccc2c(CN(C)Cc3ccccc3)cc(=O)oc2c1	.	?	.	.	18µM	/
CSc1c(C#N)c(N)nc2sc(C(=O)c3ccccc3)c(N)c12	.	.	.	-72.8	.	/
O=C(Nc1cccc(Cl)c1)Nc1nnc(CSCCOc2ccc(Cl)cc2)s1	.	3.3µM	.	.	3.3µM	.
SMILES	CtBP-E1A blk	TDP1 cell noCPT	Six1-Eya2 blk	IL1B secr inh	DT40 TDP1 CPT	TDP1 inh
COc1ccc(NC(=O)c2ccc(C)cc2)cc1	/	.	.	.	.	/
CC(=O)NC1CCCc2c1cnn2-c1ccc(C(C)(C)C)cc1 (stereo not given)	.	?	.	.	?	/
C/C(CC(=O)Nc1ccc(C)c(Cl)c1)=N\NC(=O)Cc1cccs1	.	.	.	.	.	.
CCOc1ccc(/C(C)=N/N2C(=O)C(CC(=O)Nc3ccc(OC)cc3[N+](=O)[O-])SC2=Nc2cccc(C)c2C)cc1 (stereo not given)	.	.	.	.	.	.
Cc1nnc(NC(=O)c2cccc(S(=O)(=O)N3CCc4ccccc43)c2)s1	.	.	.	.	.	.
Cc1cc(/C=N/NC(=O)c2cc3ccccc3o2)c(C)n1C	.	23µM	.	.	15µM	.
COc1ccc(-c2noc(CC(=O)Nc3ccc(C)c(F)c3)n2)cc1	/	.	/	/	.	.
Cn1c(=O)c2c(nc(Br)n2C/C=N/NC(N)=S)n(C)c1=O	.	?	.	/	21µM	.
C=CCn1cc(/C=C/c2cc[n+](C)cc2)c2ccccc21	/	0.581µM	.	.	0.731µM	/
Nc1nonc1-c1nc2ccccc2n1CC(=O)Nc1ccccc1	.	?	.	.	6.51µM	/
CCOc1cc2[nH]c(=S)n(Cc3ccc(C(=O)NCCCN(CC)CC)cc3)c(=O)c2cc1OCC	?	?	.	.	?	/
CCOC(=O)C1CCCN(c2c(C(=O)c3ccc(OCC)cc3)cnc3ccccc23)C1 (stereo not given)	/	?	/	/	18µM	.
O=C(NCCCn1ccnc1)C(=O)NCC1OCCN1S(=O)(=O)c1ccc2c(c1)OCCO2 (stereo not given)	.	.	.	.	.	.
O=C(CN(C(=O)c1ccccc1Cl)N1C(=O)C2C3C=CC(C3)C2C1=O)c1cccs1 (stereo not given)	.	.	.	.	.	.
CC(C)(C)C(=O)Nc1sc(-c2ccccc2)cc1C(=O)O	.	?	.	-78	?	.
Cc1cc(NC(=O)CCNS(=O)(=O)c2cccc3nsnc23)ccc1Br	/	.	/	/	.	.
CCOC(=O)c1cccc(Nc2cc(-c3ccccc3)ncn2)c1	/	15µM	/	/	15µM	.
Cc1sc2ncnc(SC(C)C(=O)N3c4ccccc4Sc4ccccc43)c2c1C (stereo not given)	.	23.1µM	.	.	20.6µM	.
CCCCn1c(CNC(=O)C(C)(C)C)nc2ccccc21	.	?	.	.	.	.
CC(C)(C)OC(=O)CNC(=O)c1[nH]cnc1C(=O)NCC(=O)OCc1ccccc1	.	?	.	.	?	/
CC(C)c1ccccc1OCC(=O)Nc1nnc(C2CC2)s1	.	.	.	.	.	.
COC(=O)c1cc(OC)c(OC)cc1NC(=S)N1CCCCC1	.	.	.	.	.	.
O=C(COC(=O)C1COc2ccccc2O1)c1ccc(F)cc1 (stereo not given)	.	.	.	.	.	/
COc1ccccc1/C=N/NC(=O)c1ccc(C)nc1	/	.	.	.	.	.
CC(=O)Nc1ccc(S(=O)(=O)O)c2cc(S(=O)(=O)O)c(N=Nc3ccc(N=Nc4ccc(S(=O)(=O)O)cc4)c4ccc(S(=O)(=O)O)cc34)c(O)c12	/	13µM	/	/	8.9µM	/

Compound activity deposited in PubChem BioAssay by National Center for Advancing Translational Sciences (NCATS).
